Legend:
Test in all cases: log2 ratio of Biotin-Ahx-Ub-VS probe labelling (fragment/DMSO); higher = less target engagement (more negative = stronger competition), active = hit call of the paper (q ≤ 0.05, log2 ratio ≤ -1)
Settings in all cases: compound concentration: 200 uM; treatment time: 3 h
USP42 = target: T1, USP42 (UniProt Q9H9J4)
T1 sequence (whole entry): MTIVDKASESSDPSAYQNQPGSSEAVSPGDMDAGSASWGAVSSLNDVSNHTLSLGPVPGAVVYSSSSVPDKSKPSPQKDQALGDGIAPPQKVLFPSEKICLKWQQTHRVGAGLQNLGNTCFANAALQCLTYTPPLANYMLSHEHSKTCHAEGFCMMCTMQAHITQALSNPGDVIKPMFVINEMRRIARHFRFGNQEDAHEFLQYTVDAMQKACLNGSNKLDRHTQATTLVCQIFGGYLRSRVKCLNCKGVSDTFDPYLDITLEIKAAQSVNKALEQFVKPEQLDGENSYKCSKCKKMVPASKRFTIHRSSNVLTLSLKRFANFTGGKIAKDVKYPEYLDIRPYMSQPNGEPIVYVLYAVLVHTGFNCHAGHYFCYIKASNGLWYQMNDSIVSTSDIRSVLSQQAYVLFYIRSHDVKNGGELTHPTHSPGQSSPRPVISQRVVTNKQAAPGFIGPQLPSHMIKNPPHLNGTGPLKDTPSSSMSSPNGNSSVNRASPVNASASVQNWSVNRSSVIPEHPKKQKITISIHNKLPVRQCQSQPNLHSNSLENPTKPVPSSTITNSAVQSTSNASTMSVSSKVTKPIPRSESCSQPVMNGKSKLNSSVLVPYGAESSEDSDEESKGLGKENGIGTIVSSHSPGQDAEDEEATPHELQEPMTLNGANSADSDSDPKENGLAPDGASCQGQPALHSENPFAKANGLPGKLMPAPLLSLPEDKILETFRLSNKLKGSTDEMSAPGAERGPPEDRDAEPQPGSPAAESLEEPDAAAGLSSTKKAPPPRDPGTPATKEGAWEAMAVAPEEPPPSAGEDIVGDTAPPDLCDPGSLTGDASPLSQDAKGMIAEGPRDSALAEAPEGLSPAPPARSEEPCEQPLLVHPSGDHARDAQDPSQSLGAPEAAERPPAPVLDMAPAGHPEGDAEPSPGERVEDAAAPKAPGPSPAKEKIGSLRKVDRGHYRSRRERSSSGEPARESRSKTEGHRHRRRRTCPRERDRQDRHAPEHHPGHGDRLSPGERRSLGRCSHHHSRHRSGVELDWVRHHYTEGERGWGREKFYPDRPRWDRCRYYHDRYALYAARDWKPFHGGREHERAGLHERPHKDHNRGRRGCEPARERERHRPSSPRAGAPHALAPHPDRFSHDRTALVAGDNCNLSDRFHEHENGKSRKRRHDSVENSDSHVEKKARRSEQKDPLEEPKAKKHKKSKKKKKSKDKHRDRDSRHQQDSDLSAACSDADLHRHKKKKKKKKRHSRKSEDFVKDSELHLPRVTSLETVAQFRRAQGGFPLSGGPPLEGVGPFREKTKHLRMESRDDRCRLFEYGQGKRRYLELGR
How it was run: (§1)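 Each value is an average log2 ratio of fragment to vehicle, tested by unpaired t-test. The underlying Spectronaut label-free quantities were global-median-normalised, and only proteins with ≥2 unique peptides were included. Triplicate HEK293T lysate samples (495 µg) were exposed to fragment at 200 µM or vehicle for 3 h, then to Biotin-Ahx-Ub-VS at 0.5 µM final for 1 h, before NeutrAvidin enrichment of labelled DUBs, LysC and trypsin digestion, and diaPASEF LC-MS/MS.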

USP46 = USP46 (UniProt P62068)
USP46, sequence (P62068 whole entry): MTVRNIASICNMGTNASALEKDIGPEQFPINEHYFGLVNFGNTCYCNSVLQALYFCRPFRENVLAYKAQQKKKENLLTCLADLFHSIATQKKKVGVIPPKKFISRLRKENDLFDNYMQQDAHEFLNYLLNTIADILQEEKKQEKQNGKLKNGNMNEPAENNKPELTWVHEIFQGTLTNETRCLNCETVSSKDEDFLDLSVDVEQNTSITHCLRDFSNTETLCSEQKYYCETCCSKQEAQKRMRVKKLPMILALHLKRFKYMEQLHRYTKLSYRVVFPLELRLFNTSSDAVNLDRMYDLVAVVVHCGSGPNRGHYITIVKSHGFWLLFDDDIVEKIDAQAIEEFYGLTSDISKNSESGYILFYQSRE
How it was run: as §1

USP47 = target: T2, USP47 (UniProt Q96K76)
T2 sequence (whole entry): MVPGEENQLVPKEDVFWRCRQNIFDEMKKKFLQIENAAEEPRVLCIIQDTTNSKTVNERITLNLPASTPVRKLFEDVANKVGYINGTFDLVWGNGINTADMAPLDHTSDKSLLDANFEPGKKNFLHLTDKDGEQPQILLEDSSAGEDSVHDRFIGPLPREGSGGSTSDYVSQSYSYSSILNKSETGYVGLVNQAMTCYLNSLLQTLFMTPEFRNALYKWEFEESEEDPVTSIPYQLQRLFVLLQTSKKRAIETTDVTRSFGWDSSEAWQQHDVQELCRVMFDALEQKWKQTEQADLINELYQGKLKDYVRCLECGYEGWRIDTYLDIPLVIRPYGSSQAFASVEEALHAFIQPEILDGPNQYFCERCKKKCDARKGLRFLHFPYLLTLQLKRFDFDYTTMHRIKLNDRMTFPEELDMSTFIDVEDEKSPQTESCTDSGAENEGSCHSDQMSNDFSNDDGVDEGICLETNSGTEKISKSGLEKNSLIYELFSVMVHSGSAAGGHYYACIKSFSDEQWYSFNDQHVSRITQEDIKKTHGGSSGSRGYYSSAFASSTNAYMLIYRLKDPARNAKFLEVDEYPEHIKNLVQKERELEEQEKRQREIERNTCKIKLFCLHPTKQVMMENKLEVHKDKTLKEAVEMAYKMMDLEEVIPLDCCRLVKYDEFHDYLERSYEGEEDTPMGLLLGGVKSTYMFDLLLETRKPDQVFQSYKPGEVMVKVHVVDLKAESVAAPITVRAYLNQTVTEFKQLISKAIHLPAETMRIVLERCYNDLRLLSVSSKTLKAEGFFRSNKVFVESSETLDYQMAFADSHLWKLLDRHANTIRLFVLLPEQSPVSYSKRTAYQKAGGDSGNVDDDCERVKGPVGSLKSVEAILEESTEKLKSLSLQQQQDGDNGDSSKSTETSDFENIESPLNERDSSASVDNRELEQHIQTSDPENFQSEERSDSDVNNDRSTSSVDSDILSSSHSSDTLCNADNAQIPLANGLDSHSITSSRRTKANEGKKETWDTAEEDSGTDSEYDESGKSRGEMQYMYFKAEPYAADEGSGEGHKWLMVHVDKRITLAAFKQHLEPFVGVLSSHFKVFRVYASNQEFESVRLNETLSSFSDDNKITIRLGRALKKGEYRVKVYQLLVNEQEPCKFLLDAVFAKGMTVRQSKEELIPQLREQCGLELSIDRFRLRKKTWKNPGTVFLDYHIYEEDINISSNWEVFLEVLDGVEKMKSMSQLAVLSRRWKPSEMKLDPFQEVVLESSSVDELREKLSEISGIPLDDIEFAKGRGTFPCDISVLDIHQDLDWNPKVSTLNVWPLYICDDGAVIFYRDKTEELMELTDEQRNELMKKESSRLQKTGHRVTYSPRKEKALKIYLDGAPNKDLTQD
How it was run: as §1

USP48 = target: T3, USP48 (UniProt Q86UV5)
T3 sequence (whole entry): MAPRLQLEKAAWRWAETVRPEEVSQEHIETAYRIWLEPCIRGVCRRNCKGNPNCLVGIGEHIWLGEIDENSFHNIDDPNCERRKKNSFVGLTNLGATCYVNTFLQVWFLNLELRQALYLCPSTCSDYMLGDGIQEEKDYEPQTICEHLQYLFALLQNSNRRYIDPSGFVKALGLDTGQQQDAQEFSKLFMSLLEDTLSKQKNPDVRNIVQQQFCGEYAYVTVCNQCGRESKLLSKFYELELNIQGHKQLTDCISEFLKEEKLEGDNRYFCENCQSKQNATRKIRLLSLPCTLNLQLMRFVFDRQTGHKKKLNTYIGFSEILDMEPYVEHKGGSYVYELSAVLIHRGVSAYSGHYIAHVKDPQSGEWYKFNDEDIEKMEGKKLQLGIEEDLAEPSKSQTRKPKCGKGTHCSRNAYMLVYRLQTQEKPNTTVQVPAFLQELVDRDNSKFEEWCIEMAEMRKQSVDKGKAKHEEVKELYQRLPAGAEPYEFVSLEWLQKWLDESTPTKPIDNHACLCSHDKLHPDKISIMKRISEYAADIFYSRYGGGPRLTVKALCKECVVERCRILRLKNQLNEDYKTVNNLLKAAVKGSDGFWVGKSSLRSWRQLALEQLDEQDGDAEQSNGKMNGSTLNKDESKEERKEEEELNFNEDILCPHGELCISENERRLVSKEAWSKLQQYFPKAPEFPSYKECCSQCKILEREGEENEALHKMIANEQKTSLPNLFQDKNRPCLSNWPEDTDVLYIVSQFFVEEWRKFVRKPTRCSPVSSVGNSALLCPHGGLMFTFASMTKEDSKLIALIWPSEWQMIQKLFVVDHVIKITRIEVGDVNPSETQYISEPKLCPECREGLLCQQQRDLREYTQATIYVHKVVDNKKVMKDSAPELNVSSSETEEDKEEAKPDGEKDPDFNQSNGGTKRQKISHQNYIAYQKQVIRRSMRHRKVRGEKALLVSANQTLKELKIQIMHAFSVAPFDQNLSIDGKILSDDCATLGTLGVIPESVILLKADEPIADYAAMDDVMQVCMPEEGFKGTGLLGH
How it was run: as §1

USP5 = target: T4, USP5 (UniProt P45974)
T4 sequence (whole entry): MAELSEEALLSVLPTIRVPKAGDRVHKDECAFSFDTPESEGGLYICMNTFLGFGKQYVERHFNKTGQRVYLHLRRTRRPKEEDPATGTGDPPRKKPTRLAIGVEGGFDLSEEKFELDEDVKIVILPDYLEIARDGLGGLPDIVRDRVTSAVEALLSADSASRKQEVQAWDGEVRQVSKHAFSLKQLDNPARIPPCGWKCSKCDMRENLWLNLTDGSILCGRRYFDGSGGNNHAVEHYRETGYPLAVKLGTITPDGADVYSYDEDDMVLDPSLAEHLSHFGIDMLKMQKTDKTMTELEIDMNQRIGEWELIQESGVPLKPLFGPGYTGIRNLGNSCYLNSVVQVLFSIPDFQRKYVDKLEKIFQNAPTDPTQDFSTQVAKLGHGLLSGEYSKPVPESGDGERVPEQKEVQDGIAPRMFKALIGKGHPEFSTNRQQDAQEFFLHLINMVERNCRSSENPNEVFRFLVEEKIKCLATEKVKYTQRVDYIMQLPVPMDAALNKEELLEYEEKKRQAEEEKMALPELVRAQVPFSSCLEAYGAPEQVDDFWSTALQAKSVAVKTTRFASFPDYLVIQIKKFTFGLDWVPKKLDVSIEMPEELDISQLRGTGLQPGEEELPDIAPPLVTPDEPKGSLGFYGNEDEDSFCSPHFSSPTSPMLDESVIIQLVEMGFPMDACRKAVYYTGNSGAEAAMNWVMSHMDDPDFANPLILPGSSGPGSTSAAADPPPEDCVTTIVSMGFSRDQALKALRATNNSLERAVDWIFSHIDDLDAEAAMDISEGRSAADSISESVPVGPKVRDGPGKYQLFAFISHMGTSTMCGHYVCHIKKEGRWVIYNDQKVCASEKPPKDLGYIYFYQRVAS
How it was run: as §1

USP54 = USP54 (UniProt Q70EL1)
USP54, sequence (Q70EL1 whole entry): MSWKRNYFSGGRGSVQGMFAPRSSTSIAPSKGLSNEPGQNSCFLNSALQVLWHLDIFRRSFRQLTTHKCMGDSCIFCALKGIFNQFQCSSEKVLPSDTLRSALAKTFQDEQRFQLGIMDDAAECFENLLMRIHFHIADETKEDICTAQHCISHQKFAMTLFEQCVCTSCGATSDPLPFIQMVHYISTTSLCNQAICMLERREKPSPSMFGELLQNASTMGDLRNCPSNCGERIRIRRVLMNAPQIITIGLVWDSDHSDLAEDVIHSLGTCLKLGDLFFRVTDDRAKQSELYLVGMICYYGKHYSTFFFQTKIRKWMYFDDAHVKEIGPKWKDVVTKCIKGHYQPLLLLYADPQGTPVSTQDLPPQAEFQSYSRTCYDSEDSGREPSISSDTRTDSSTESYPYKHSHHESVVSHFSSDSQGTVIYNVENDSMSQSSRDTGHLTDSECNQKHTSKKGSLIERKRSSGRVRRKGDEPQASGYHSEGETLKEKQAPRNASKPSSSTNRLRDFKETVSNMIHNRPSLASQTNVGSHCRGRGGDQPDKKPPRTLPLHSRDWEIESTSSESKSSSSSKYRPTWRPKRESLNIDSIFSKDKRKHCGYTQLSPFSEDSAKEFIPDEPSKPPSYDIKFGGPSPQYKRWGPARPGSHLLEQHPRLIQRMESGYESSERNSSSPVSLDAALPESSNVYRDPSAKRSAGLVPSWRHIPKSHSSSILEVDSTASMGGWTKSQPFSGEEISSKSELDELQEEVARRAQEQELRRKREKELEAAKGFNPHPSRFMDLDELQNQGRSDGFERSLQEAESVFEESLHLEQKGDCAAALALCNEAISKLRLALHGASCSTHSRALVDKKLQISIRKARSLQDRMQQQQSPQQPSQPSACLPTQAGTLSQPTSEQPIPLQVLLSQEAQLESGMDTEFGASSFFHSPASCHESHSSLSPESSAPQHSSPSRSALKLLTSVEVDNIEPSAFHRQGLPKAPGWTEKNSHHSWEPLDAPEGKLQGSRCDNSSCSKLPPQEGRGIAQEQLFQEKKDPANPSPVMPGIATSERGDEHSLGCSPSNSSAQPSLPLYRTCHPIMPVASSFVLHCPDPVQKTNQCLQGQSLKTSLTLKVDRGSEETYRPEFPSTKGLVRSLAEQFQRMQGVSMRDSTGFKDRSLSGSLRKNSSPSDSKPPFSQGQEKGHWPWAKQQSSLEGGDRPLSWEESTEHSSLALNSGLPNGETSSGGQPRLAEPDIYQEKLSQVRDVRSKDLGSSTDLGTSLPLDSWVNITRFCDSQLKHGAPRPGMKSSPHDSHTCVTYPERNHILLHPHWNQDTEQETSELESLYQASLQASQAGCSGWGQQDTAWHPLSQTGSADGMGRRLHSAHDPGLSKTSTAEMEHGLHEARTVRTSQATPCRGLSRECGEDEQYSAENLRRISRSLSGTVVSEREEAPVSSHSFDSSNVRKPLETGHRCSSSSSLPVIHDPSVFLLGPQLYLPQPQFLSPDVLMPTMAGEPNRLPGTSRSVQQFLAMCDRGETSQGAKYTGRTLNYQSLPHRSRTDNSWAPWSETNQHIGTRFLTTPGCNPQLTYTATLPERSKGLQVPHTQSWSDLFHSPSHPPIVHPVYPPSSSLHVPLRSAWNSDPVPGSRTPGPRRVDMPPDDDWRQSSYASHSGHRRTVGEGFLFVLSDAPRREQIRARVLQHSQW
How it was run: as §1

USP7 = USP7 (UniProt Q93009)
How it was run: as §1

USP8 = target: T5, USP8 (UniProt P40818)
T5 sequence (whole entry): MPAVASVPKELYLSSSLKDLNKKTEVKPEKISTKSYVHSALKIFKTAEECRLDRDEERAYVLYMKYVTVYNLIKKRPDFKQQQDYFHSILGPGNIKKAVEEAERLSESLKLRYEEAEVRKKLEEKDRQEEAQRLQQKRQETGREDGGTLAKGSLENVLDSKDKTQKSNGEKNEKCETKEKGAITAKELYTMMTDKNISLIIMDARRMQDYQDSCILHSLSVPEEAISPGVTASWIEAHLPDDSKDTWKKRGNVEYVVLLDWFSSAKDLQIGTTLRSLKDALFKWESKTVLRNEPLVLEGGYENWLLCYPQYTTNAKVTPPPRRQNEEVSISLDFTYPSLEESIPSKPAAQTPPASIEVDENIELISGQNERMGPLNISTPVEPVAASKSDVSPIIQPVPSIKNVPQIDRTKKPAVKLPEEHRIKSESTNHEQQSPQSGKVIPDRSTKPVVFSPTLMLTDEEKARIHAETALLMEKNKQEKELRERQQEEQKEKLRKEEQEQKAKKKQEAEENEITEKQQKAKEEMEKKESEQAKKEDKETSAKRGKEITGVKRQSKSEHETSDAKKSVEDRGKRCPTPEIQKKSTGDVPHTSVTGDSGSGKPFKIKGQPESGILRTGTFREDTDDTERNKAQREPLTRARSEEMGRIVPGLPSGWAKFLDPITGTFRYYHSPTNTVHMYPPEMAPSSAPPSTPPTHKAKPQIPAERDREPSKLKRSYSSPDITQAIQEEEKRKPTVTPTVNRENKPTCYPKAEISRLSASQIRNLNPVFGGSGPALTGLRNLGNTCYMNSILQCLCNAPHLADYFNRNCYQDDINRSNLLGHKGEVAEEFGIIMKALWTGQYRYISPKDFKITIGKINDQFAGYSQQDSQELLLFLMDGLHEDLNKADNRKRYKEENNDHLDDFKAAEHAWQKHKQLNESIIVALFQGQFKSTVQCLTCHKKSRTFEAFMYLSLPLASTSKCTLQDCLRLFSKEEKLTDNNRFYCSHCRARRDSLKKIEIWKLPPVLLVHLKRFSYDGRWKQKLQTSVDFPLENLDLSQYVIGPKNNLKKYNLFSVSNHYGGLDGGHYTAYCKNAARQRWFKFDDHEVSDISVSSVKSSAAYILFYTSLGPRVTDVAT
How it was run: as §1

USP9X = USP9X (UniProt Q93008)
USP9X, sequence (Q93008 whole entry): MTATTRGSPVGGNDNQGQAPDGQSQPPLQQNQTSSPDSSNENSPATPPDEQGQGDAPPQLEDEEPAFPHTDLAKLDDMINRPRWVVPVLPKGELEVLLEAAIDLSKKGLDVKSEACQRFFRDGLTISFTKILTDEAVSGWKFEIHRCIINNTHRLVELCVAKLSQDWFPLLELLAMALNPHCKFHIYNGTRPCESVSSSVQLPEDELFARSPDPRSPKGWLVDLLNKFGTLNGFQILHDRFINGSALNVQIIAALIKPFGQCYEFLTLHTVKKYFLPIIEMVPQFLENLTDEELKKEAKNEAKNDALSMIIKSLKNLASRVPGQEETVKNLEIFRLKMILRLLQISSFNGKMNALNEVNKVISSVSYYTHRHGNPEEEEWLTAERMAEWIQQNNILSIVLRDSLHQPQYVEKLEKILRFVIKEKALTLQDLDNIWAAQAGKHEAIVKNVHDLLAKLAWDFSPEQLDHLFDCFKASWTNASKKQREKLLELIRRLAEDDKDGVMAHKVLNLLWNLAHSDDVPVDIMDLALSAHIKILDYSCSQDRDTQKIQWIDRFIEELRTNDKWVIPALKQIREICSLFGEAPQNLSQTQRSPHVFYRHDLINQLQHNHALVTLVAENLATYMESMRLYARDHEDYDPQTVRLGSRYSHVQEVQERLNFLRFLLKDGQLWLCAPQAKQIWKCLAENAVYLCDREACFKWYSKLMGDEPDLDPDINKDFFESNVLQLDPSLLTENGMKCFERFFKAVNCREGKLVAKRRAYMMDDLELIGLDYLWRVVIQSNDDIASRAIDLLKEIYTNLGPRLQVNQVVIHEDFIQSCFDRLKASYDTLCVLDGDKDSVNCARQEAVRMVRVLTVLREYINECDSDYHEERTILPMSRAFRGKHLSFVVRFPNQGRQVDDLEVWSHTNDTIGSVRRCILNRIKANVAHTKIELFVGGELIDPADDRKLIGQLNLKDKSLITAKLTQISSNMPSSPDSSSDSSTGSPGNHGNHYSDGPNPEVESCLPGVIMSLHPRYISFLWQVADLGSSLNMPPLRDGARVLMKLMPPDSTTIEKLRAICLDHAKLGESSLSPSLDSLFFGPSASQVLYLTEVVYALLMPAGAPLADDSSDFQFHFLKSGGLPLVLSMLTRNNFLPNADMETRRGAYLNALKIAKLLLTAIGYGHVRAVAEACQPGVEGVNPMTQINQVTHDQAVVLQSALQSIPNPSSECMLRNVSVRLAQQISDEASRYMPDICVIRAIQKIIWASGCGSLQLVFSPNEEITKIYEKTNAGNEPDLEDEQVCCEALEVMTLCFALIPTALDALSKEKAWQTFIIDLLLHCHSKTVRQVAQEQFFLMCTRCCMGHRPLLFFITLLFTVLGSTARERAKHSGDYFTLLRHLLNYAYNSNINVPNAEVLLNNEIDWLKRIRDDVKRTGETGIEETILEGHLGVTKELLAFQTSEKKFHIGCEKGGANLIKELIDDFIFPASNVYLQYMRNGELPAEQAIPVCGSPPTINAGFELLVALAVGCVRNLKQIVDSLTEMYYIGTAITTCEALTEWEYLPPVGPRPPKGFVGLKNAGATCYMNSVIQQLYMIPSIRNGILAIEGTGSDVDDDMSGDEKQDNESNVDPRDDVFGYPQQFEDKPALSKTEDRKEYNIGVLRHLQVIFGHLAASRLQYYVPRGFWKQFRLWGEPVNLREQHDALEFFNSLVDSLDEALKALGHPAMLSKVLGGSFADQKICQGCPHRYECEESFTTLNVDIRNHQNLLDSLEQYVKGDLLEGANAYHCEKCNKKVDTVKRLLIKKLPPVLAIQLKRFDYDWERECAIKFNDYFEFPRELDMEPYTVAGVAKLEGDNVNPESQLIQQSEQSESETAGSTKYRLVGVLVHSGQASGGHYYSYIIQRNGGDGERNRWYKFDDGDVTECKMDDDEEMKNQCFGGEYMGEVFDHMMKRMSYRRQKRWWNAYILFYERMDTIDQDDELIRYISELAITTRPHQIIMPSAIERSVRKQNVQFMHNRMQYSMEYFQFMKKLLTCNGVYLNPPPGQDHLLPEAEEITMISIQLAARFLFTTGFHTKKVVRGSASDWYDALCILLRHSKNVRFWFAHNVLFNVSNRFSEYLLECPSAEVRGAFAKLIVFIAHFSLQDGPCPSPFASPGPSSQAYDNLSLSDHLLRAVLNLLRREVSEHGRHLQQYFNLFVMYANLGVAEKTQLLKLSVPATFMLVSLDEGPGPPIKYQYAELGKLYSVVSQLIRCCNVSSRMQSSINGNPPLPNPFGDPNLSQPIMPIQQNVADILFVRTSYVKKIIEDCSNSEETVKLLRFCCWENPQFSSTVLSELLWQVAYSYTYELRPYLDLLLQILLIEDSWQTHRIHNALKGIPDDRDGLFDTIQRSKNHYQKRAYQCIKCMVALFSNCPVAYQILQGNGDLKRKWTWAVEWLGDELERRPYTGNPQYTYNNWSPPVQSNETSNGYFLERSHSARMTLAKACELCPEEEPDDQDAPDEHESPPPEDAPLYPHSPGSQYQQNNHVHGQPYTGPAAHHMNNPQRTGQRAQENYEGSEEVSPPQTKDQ
How it was run: as §1

UniProt O00487 = target: UniProt O00487
UniProt O00487, sequence (O00487 whole entry): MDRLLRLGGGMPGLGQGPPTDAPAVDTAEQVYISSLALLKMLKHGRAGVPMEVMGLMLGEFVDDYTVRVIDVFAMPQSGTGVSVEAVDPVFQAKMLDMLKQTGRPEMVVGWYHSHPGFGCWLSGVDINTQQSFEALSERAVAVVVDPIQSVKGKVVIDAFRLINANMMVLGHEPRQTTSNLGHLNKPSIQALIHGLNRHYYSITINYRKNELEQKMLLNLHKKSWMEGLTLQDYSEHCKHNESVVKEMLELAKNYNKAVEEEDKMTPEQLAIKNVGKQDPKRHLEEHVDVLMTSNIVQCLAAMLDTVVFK
How it was run: as §1

Measured: log2 ratio of Biotin-Ahx-Ub-VS probe labelling

Cc1ccc(-c2nnc(C)[nH]2)c(NC(=O)CCl)c1
inactive: USP42 0.00752 | USP46 0.277 | USP47 -0.177 | USP48 -0.239 | USP5 0.0867 | USP54 -0.227 | USP7 -0.138 | USP8 0.112 | USP9X -0.0335 | UniProt O00487 -0.138
